High-throughput results deposited in PubChem BioAssay by University of Kansas High Throughput Screening Laboratory.
mHTT-CaM PPI inh – inhibitors of human mutant huntingtin-calmodulin interaction | AlphaScreen His-mHTT/GST-CaM binding, luminescence | 3.6% of 190,000 active | inhibition, % at 15 µM | AID 1671202;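 note: 0% = both proteins with DMSO and 100% = one protein alone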
Pf apPOL block – Pf-apPOL DNA polymerase inhibition. inhibition, % at 10 µM. 0.25% of 210,000 active. Recombinant Pf-apPOL, molecular beacon fluorescence, 1.5 h
* = called active by the depositor; i = inactive; nt = not tested or not shown. Compounds with a hit are over-represented: about 3.5% of the library has one in this group of screens. Cut-off read from the data, not from the text of the source: active = inhibition above about 50%; inactive = the rest.

SMILES	mHTT-CaM PPI inh	Pf apPOL block
Nc1c(C(=O)c2ccc(Cl)cc2)sc2[nH]c(=O)c(C(=O)O)cc12	59*	-1
COCCN=C1Nc2ccccc2NC12CCCN(C(=O)c1ccccn1)C2 (stereo not given)	5	-6
O=C(NCc1nc2ccccc2n1CCCCOc1ccccc1Cl)c1ccco1	75*	-2
COC(=O)C(C#N)=C(C#N)c1ccc(Br)o1	nt	76*
Nc1nc2ccccc2n1CCOc1ccc(Cl)cc1Cl	75*	-3
Cc1ccc(NC(=O)C2C(C=C(Cl)Cl)C2(C)C)cc1C (stereo not given)	-11	-8
O=C(Nc1c2c(nn1-c1ccc([N+](=O)[O-])cc1)CSC2)c1cccs1	55*	-4
Cc1c(N=Cc2ccc([N+](=O)[O-])cc2)c(=O)n(-c2ccccc2)n1C	-6	-3
COc1ccc(C)cc1NCc1ccccc1[N+](=O)[O-]	77*	-2
Cn1c(C(=O)NCCCN2CCCCC2)cc2c1CCN(Cc1cccc(F)c1)C2	83*	-4
Cc1c(NC(=O)C(C)(C)C)cccc1C(=O)O	4	-6
COc1ccc(OC)c(CNC(=O)c2ccc3[nH]c4c(c3c2)CN(C(C)=O)CC4)c1	44	8
CCC(=O)Nc1ccc(Br)c2cccnc12	-5	1
Clc1ccc(C2CC(c3cccc(Br)c3)Nc3ncnn32)cc1 (stereo not given)	53*	-2
Cc1cc(C(F)(F)F)c(C#N)c(SCC(=O)Nc2ccccc2)n1	-7	2
CN1c2cc(C(=O)NCc3ccc(F)c(Cl)c3)ccc2C(=O)N2CCCCC21 (stereo not given)	56*	-4
CCC(=O)Nc1nc2ccccc2n1CC	-2	-15
CCN(CC)C(=O)c1cc2c(n1C)CCN(Cc1ccc(F)cc1)C2	34	-3
Nc1ccc(Oc2cccc(Oc3ccc(N)cc3)c2)cc1	52*	-18
COc1cc(CNC2CCCCCC2)c([N+](=O)[O-])cc1OC	0	0
COc1ccc(CC(=O)Nc2ccc(C)c(Cl)c2)cc1	-10	-3
CCNC(=O)C(=O)Nc1cccc(Cl)c1Cl	-6	-7
Oc1ccc(/C=N\Nc2nncn2/N=C\c2ccc(O)c(O)c2)cc1O	i	nt
CN(C)c1ccc(CN2CCc3nc(N4CCN(c5ncccn5)CC4)ncc3C2)cc1	100*	-3
COc1ccc(Cl)cc1C1=N/C(=C/c2cccnc2)C(=O)O1	1	2
SMILES	mHTT-CaM PPI inh	Pf apPOL block
O=C(c1ccccn1)N1CCCC2(C1)Nc1ccccc1NC2=NC1CCCC1 (stereo not given)	24	0
COc1ccc(-c2nnc(N3CCC(C(=O)Nc4ccccc4OC)CC3)o2)cc1	27	-3
Cn1cc(CCCC(=O)NCCC2=CCCCC2)c2ccccc21	30	-12
COc1ccc(S(=O)(=O)N2CCN(C)C(c3ccc(F)cc3)C2)cc1 (stereo not given)	10	-3
COC(=O)c1ccsc1NC(=O)c1ccccc1Cl	-50	0
O=C(Nc1ccc(Br)cc1)c1cc(S(=O)(=O)NCCc2ccccc2)ccc1F	7	-3
CC(=O)N1CCC(Cn2cccn2)CC1	-16	-4
Cc1ccc(Cl)cc1NC(=O)CNS(=O)(=O)c1ccc(Br)s1	12	8
CCOC(=O)c1ccccc1NC(=O)N1CCC2(CC1)Nc1ccccc1-n1cccc12	60*	4
CN=C(NS(=O)(=O)c1ccc(F)cc1F)c1ccccc1	1	2
COc1cccc(C(=O)N2CCC(c3nc(-c4ccc(NC(C)=O)cc4)no3)CC2)c1OC	13	6
Brc1ccc2c(c1)NC(c1ccccc1)=NC(c1ccncc1)=N2	71*	-5
Cc1ccccc1-n1nc2c(c1NC(=O)c1cccc([N+](=O)[O-])c1)CSC2	5	0
CCOCCCNC(=O)C1(C)CCC(=O)N1Cc1cccnc1 (stereo not given)	1	-5
COc1ccc([N+](=O)[O-])cc1NCc1ccccc1F	-46	-1
O=C(COc1cccc2c1CCN(Cc1ccc(Cl)cc1)C2=O)NCc1ccco1	70*	-11
Cc1nc2ccc(N(C)C)cc2s1	13	-7
Cc1ccc(NC2=CC(=NS(=O)(=O)c3ccc(F)cc3)c3ccccc3C2=O)cc1	88*	-4
O=[N+]([O-])c1cccc(C=Nc2cc(Cl)ccc2O)c1	59*	-3
Cc1ccc(S(=O)(=O)NCC(O)Cn2c3ccccc3c3ccccc32)cc1 (stereo not given)	28	13
O=C(c1nc(-c2cccc(F)c2)n2c1CCCCC2)N1CCN(c2ccccc2)CC1	78*	-4
Cc1nc2c(C(=O)NCc3ccccc3)cnn2c(C)c1Cc1ccc(Cl)cc1	35	-9
O=C(Nc1ccccc1)c1ccccc1	nt	-7
CCN1CCn2cc(C(=O)NCc3ccc(F)cc3)nc2C1	42	-5
COc1ccc(CNC(=O)N2CC3CC2CC3NS(=O)(=O)c2ccccc2)cc1 (stereo not given)	0	-1
SMILES	mHTT-CaM PPI inh	Pf apPOL block
COc1ccc(S(=O)(=O)Nc2ccccc2NS(=O)(=O)c2ccc(OC)cc2)cc1	6	3
O=C(CSc1cccs1)NC1=NN(c2ccccc2)C(=O)C1	82*	-2
CN(CC(=O)NCc1cccs1)c1nc2ccccc2s1	-16	-14
Cc1cccc(-n2cc(C3CCN(C(=O)NCc4ccco4)CC3)cn2)c1	24	-3
CC(C)Oc1ccc(C(Nc2ccccn2)c2ccc3cccnc3c2O)cc1 (stereo not given)	98*	-280
CCc1nnc(-c2cccc(OCC(=O)N3CCCc4ccccc43)c2)o1	-7	-8
CC(C)C(C(=O)O)N1C(=O)C(=Cc2ccco2)SC1=S (stereo not given)	11	36
COc1ccc([N+](=O)[O-])cc1C1Oc2ccccc2C2CC(c3cccs3)=NN21 (stereo not given)	28	0
Oc1ccccc1-c1nc(Cl)c2ccccc2n1	-2	2
CCn1c(=O)c(N2CCN(C(=O)COc3ccc(Cl)cc3C)CC2)nc2ccncc21	61*	4
Cc1ccc(-c2ncc(C(=O)N3CCCCCC3)c(-c3ccncc3)n2)cc1	56*	-5
CC(C)C(=O)Nc1ccc(C2(C(=O)NCC3CC3)CCCCC2)cc1	-9	4
COc1cc(/C=C2/SC(c3ccc(C)cc3)=NC2=O)ccc1O	53*	1
CCCCCCN1C[C@@H](O)[C@H](n2cc(-c3ccc(F)cc3)nn2)C[C@@H]1c1ccccc1	-6	-4
CC1(C)CC(=O)C2=C(C1)NC1=C(C(=O)c3ccccc31)C2c1ccc(Br)cc1 (stereo not given)	60*	-11
Cc1cccc(CN2Cc3cccc4c3[C@H](C=CC4)CC2=O)c1	100*	-4
CCc1cc(-c2[nH]ncc2-c2ccc(F)cc2)c(O)cc1OC	74*	9
